The supplement of paper PMC8975748
Where a name gives a salt, the structure may show the parent alone. ± gives the standard deviation of the averaged measurements.

What follows are compounds tested on Saccharomyces cerevisiae BY4741 SeMeCo community (assay: mean cell size (pixel area) (pixels); higher = larger cells). Conditions: 10 µM; 24 h; SM minimal medium.
In short: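 The test system was a fluorescent Saccharomyces cerevisiae BY4741 community with four plasmids, each restoring one auxotrophy and carrying a fluorescent marker. Cells were grown for 24 h in SM medium with drug at a final 10 µM in 384-well plates, then fixed with paraformaldehyde and imaged by automated confocal microscopy for Harmony analysis of mean cell pixel area per well. Values represent the average of 3 replicates. Same SeMeCo high-content imaging drug screen: Selleck FDA-approved drugs at 10 µM, 24 h in SM medium, 384-well plates, 3 replicates.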

| SMILES | mean cell size |
| --- | --- |
| C=C[C@]1(C)C[C@@H](OC(=O)CSC(C)(C)CNC(=O)[C@H](N)C(C)C)[C@]2(C)[C@H](C)CC[C@]3(CCC(=O)[C@H]32)[C@@H](C)[C@@H]1O [Valnemulin HCl] | 12.3 ± 0.19 |
| C[N+]1(C)CCC(=C(c2ccccc2)c2ccccc2)CC1 [Diphemanil Methylsulfate] | 12.6 ± 0.23 |
| CC[C@H]1OC(=O)[C@H](C)[C@@H](O[C@H]2C[C@@](C)(OC)[C@@H](O)[C@H](C)O2)[C@H](C)[C@@H](O[C@@H]2O[C@H](C)C[C@H](N(C)C)[C@H]2O)[C@](C)(O)C[C@@H](C)/C(=N\OCOCCOC)[C@H](C)[C@@H](O)[C@]1(C)O [Roxithromycin] | 12.4 ± 0.26 |
| NCc1ccccc1CC(=O)N[C@@H]1C(=O)N2C(C(=O)O)=C(CSc3nnnn3CC(=O)O)CS[C@H]12 [Ceforanide] | 12.09 ± 0.042 |
| CC(C(=O)O)c1cccc(C(=O)c2ccccc2)c1 (centres undefined) [Ketoprofen] | 12.4 ± 0.2 |
| C#C[C@]1(O)CC[C@H]2[C@@H]3CCC4=Cc5oncc5C[C@]4(C)[C@H]3CC[C@@]21C [Danazol] | 12.2 ± 0.23 |
| Cc1c(OCC(F)(F)F)ccnc1C[S+]([O-])c1nc2ccccc2[nH]1 (centres undefined) [Lansoprazole] | 12.5 ± 0.14 |
| CC(C(O)c1ccc(O)cc1)N1CCC(Cc2ccccc2)CC1 (centres undefined) [Ifenprodil Tartrate] | 12.5 ± 0.24 |
| Cc1ncc([N+](=O)[O-])n1C [Dimetridazole] | 12.5 ± 0.19 |
| CC(=O)N1CCN(c2ccc(OCC3COC(Cn4ccnc4)(c4ccc(Cl)cc4Cl)O3)cc2)CC1 (centres undefined) [Ketoconazole] | 11.9 ± 0.21 |
| CN1C2CCCC1CC(NC(=O)c1nn(C)c3ccccc13)C2 (centres undefined) [Granisetron HCl] | 11.8 ± 0.16 |
| NC(=O)OCC(COC(N)=O)c1ccccc1 [Felbamate] | 12.33 ± 0.12 |
| CCCN(CCC)CCc1cccc2c1CC(=O)N2 [Ropinirole HCl] | 12.4 ± 0.22 |
| CC(=O)NO [Acetohydroxamic acid] | 12.5 ± 0.15 |
| COc1ccc2c3c1O[C@H]1C[C@@H](O)C=C[C@@]31CCN(C)C2 [Galanthamine HBr] | 11.87 ± 0.11 |
| CCN(CC)CC#CCOC(=O)C(O)(c1ccccc1)C1CCCCC1 (centres undefined) [Oxybutynin chloride] | 12.57 ± 0.03 |
| O=C1CC2(CCCC2)CC(=O)N1CCCCN1CCN(c2ncccn2)CC1 [Buspirone HCl] | 12.4 ± 0.25 |

| SMILES | mean cell size |
| --- | --- |
| Cc1ccc(-c2cc(C(F)(F)F)nn2-c2ccc(S(N)(=O)=O)cc2)cc1 [Celecoxib] | 12.5 ± 0.15 |
| Cc1cccc(N(C)C(=S)Oc2ccc3ccccc3c2)c1 [Tolnaftate] | 12.3 ± 0.27 |
| CC(C)Cc1ccc(C(C)C(=O)O)cc1 (centres undefined) [Ibuprofen Lysine] | 13 ± 0.042 |
| O=C(Nc1cc(Cl)cc(Cl)c1O)c1c(O)c(Cl)cc(Cl)c1Cl [Oxyclozanide] | 12.2 ± 0.31 |
| O=C(O)CCc1nc(-c2ccccc2)c(-c2ccccc2)o1 [Oxaprozin] | 13 ± 0.46 |
| CC[C@H]1OC(=O)[C@H](C)[C@@H](O[C@H]2C[C@@](C)(OC)[C@@H](O)[C@H](C)O2)[C@H](C)[C@@H](O[C@@H]2O[C@H](C)C[C@H](N(C)C)[C@H]2O)[C@](C)(O)C[C@@H](C)C(=O)[C@H](C)[C@H]2OC(=O)O[C@@]21C [Erythromycin Cyclocarbonate] | 12.19 ± 0.065 |
| CN1CCC(=C2c3ccccc3C=Cc3ccccc32)CC1 [Cyproheptadine hydrochloride] | 12.61 ± 0.097 |
| CCOc1cc(N)c(Cl)cc1C(=O)NCC1CN(Cc2ccc(F)cc2)CCO1 (centres undefined) [Mosapride] | 12.5 ± 0.23 |
| C/C(=C\C(=O)OCCCCCCCCC(=O)O)C[C@@H]1OC[C@H](C[C@@H]2O[C@H]2[C@@H](C)[C@H](C)O)[C@@H](O)[C@H]1O [Mupirocin calcium] | 12.2 ± 0.29 |
| Cc1cc(C)nc(NS(=O)(=O)c2ccc(N)cc2)n1 [Sulfamethazine Sodium Salt] | 12.28 ± 0.095 |
| CCN(CC)CCNC(=O)c1cc(Cl)c(N)cc1OC [Metoclopramide] | 12 ± 0.25 |
| CC1=C(C(=O)OCCN(Cc2ccccc2)c2ccccc2)C(c2cccc([N+](=O)[O-])c2)C(P2(=O)OCC(C)(C)CO2)=C(C)N1 (centres undefined) [Efonidipine] | 12.6 ± 0.14 |
| CS(=O)(=O)c1ccc([C@@H](O)[C@@H](CF)NC(=O)C(Cl)Cl)cc1 [Florfenicol] | 12.4 ± 0.26 |
| COC(=O)C1=C(C)NC(C)=C(C(=O)OC(C)(C)CN(C)CCC(c2ccccc2)c2ccccc2)C1c1cccc([N+](=O)[O-])c1 (centres undefined) [Lercanidipine hydrochloride] | 12.3 ± 0.19 |
| O=c1[nH]c2ccccc2n1CCN1CCN(c2cccc(C(F)(F)F)c2)CC1 [Flibanserin] | 12.25 ± 0.046 |
| NC1CCN(c2nc3c(cc2F)c(=O)c(C(=O)O)cn3-c2ccc(F)cc2F)C1 (centres undefined) [Tosufloxacin p-Toluenesulfonate Hydrate] | 12.3 ± 0.29 |
| CC1(C)S[C@@H]2[C@H](NC(=O)[C@H](NC(=O)N3CCNC3=O)c3ccccc3)C(=O)N2[C@H]1C(=O)O [Azlocillin sodium salt] | 12.4 ± 0.27 |
